VDR inh = blocks the human vitamin D receptor; 0.93% of 400,000 active; VDR-SRC2-3 peptide fluorescence polarization, 2 h; AID 504847; Potency, µM, inactives show max response, negative = inhibition, most hits filed as inhibitors; also: % is scaled to controls: 0 for no effect and ±100 for the full control effect
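Signal is fluorescence polarization, reporting how far test compounds block the interaction of VDR with the SRC2-3 coregulator peptide after a 2 h room-temperature incubation.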
USP1-UAF1 inh = blocks the human USP1/UAF1 deubiquitinase complex. recombinant USP1/UAF1, Ub-Rhodamine cleavage fluorescence. Potency, µM (highest dose often 57.1 µM), without a hit: at the top dose activity change, negative = inhibition, most hits filed as inhibitors. 0.23% of 390,000 active. AID 743255; also: % is scaled to controls: 0 for no effect and ±100 for the full control effect; nearly all actives have a fitted effect of over 60% in size
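In this screen, compounds sit with the deubiquitinase complex (1nM) for 15 min at room temperature before Ub-Rho is added at 150nM final. Fluorescence rise is then followed for 6 reads every 60 seconds.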
EPAC2 ag = activates human EPAC2 exchange factor; Q8WZA2; EPAC2 activation, biochemical qHTS; response scale: 100% = 6.5 mM cAMP response; Potency, µM (doses to about 154 µM), for the others: at the top dose activation, hits mostly activators; 0.079% of 360,000 active; AID 720711; also: nearly all actives have a fitted effect of over 50% in size
Target sequence (Q8WZA2 whole entry, looked up): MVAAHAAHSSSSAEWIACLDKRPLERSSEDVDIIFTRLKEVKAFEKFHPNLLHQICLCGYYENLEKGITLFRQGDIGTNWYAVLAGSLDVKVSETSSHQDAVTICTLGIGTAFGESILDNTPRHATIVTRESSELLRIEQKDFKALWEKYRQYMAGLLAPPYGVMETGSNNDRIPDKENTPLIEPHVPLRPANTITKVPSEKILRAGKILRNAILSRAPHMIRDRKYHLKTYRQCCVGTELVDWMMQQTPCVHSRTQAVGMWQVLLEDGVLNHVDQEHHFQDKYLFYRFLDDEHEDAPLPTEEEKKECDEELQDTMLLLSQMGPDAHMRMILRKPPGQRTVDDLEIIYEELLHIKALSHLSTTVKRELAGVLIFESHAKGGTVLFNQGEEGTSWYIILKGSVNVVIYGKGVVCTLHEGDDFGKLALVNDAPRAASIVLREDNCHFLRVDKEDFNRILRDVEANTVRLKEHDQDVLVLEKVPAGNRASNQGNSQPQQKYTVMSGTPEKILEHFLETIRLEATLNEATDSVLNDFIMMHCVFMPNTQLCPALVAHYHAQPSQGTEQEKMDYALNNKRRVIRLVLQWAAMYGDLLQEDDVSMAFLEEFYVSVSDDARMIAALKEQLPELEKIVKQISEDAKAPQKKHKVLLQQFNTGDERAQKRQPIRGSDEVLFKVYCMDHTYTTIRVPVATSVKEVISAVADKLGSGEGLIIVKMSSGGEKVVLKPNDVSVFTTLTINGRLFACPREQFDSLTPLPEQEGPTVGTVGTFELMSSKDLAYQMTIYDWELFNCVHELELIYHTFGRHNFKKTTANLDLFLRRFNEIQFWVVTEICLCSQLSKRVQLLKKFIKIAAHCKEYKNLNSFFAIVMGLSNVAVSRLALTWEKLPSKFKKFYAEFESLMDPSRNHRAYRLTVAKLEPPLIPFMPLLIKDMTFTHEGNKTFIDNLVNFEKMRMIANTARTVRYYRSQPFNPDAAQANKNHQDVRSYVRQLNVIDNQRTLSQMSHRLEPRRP
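Nucleotide exchange monitored as fluorescence drop when BODIPY-GDP leaves Rap1B. Reaction: 100 nM EPAC2, 250 nM RAP1B-BODIPY-GDP, 50 uM GDP, room temperature, kinetic read over 30 min. Activity expressed relative to 6.5 mM cAMP.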
EPAC1 ag = agonists of human EPAC1. O95398. EPAC1 agonist qHTS, biochemical assay; response scale: 100% = response to 6.5 mM cAMP. Potency, µM (titrated, usually from 154 µM), for inactives: top-dose activation, usual class: activators. 0.073% of 360,000 active. AID 720707; also: nearly all actives have a fitted effect of over 60% in size
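Nucleotide exchange by EPAC1 (100 nM) on Rap1B–BODIPY-GDP (250 nM) in the presence of 50 uM GDP is tracked fluorescently at 480/540 nm over 30 min. Signals are normalized to a 6.5 mM cAMP control.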
EPAC1 antag = antagonists of human EPAC1; O95398; EPAC1 GEF assay, Rap1b-BODIPY-GDP exchange fluorescence; Potency, µM (top dose mostly 115 µM), for the others: at the top dose activity change, negative = inhibition, most hits filed as inhibitors; 0.14% of 360,000 active;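 also: plate controls were vehicle for no effect and positive control for full effect; nearly all actives have a fitted effect of over 50% in size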
EPAC2 antag = EPAC2 (human) antagonism | 0.18% of 360,000 active | EPAC2 GEF exchange of Rap1B-BODIPY-GDP, fluorescence | Potency, µM (series often up to 114 µM), for the others: at the top dose activity, negative = inhibition, actives largely listed as inhibitors; also: % is scaled to controls: 0 for no effect and ±100 for the full control effect; nearly all actives have a fitted effect of over 45% in size
Active calls of the source: *. Rows were chosen to be rich in hits. Some 1.2% of all compounds tested hit in one or more screens of this group. Calls follow the shape of the dose curve; as a rule, active = well fitted curve in the direction sought with a large enough effect; inconclusive = small, poorly fitted or top-dose-only effect, or another doubt; inactive = no such curve, though single readings can be large; an effect the other way counts as inactive or inconclusive. Potency is read from the fitted curve at half-maximal effect.

Results for O=C(Nc1ccccc1F)c1ccc(Cn2nc(N3CCN(c4ccccc4)CC3)ccc2=O)o1 ?
VDR inh: 7%; USP1-UAF1 inh: -33%

Results for CCCc1c(C)c2cccc(C)c2[nH]c1=O ?
VDR inh: 3%; USP1-UAF1 inh: 6%; EPAC2 ag: 2%; EPAC1 ag: -2%; EPAC1 antag: -5%; EPAC2 antag: -6%

Results for Cc1cc(C)c(O)c(CN(C)Cc2cc(Cl)cc(Cl)c2O)c1 ?
VDR inh: 4%; USP1-UAF1 inh: -5%; EPAC2 ag: 5%; EPAC1 ag: 1%; EPAC1 antag: -10%; EPAC2 antag: inconclusive

Results for COC(=O)C1=CN(Cc2cccs2)C=C(C(=O)OC)C1c1cccc(O)c1 ?
VDR inh: 3%; USP1-UAF1 inh: -14%; EPAC2 ag: -6%; EPAC1 ag: 1%; EPAC1 antag: 1%; EPAC2 antag: 50µM*

How did COCCNC(=O)/C(C#N)=C/c1ccc(O)cc1 do in these assays?
VDR inh: -21%; USP1-UAF1 inh: -13%; EPAC2 ag: -1%; EPAC1 ag: -10%; EPAC1 antag: -6%; EPAC2 antag: -3%

What do the screens show for `COC(=O)c1ccccc1NC1=C/C(=N\S(=O)(=O)c2cccs2)c2ccccc2C1=O`?
VDR inh: inconclusive; USP1-UAF1 inh: 4µM*; EPAC2 ag: 8%; EPAC1 ag: -1%; EPAC1 antag: -1%; EPAC2 antag: 3%

Results for Cn1c(/C(C#N)=C/c2cccc(O)c2)nc2ccccc21 ?
VDR inh: 79µM*; USP1-UAF1 inh: -7%; EPAC2 ag: 3%; EPAC1 ag: 5%; EPAC1 antag: -36%; EPAC2 antag: -1%

What do the screens show for `CCCCN(C(=O)c1ccc(-c2ccc(Cl)cc2)o1)c1c(N)n(CCCC)c(=O)[nH]c1=O`?
VDR inh: 71µM*; USP1-UAF1 inh: 5%; EPAC2 ag: -8%; EPAC1 ag: -11%; EPAC1 antag: -33%; EPAC2 antag: 1%

How did O=C(O)C(S)[C@@H](S)C(=O)O (stereo partly specified) do in these assays?
VDR inh: 4µM*

Results for CCc1ccc(S(=O)(=O)Nc2cc(SCC(=O)O)c(O)c3ccccc23)cc1 ?
VDR inh: inconclusive; USP1-UAF1 inh: inconclusive; EPAC2 ag: 10%; EPAC1 ag: inconclusive; EPAC1 antag: 89µM*; EPAC2 antag: inconclusive

What do the screens show for `CCOc1nc(NC2CCCC2)nc(N2CCC(C)CC2)n1`?
VDR inh: 79µM*; USP1-UAF1 inh: -23%; EPAC2 ag: 7%; EPAC1 ag: -2%; EPAC1 antag: -9%; EPAC2 antag: -6%

Results for O=C(O)CN1C(=O)C=CC1=O ?
USP1-UAF1 inh: -28%; EPAC2 ag: 2%; EPAC1 ag: 1%; EPAC1 antag: 13%; EPAC2 antag: 10%

Results for CN(C)S(=O)(=O)c1cccc(C(=O)Nc2cc(S(=O)(=O)N3CCOCC3)ccc2O)c1 ?
VDR inh: -5%; USP1-UAF1 inh: -25%; EPAC2 ag: -3%; EPAC1 ag: 6%; EPAC1 antag: -3%; EPAC2 antag: 1%

How did C[C@@]12C=Cc3occc3C1CC[C@@]13C[C@@H](CCC12)[C@@](O)(CO)C3 (stereo partly specified) do in these assays?
VDR inh: 40µM*

How did Cc1ccc(C(=O)OC[C@H]2O[C@H](Cl)C[C@@H]2OC(=O)c2ccc(C)cc2)cc1 do in these assays?
VDR inh: -25%

What do the screens show for `Oc1c(Cl)cc(Cl)cc1Sc1cc(Cl)cc(Cl)c1O`?
VDR inh: 28µM*

How did S=C1NCN(Cc2ccco2)CN1 do in these assays?
VDR inh: -6%; USP1-UAF1 inh: -3%; EPAC2 ag: 1%; EPAC1 ag: 2%; EPAC1 antag: -11%; EPAC2 antag: 2%

Results for CC1CC1c1ccc(/C=C(\C#N)C(=O)Nc2cc(Cl)ccc2Cl)o1 (stereo unspecified) ?
VDR inh: inconclusive; USP1-UAF1 inh: inconclusive; EPAC2 ag: 3%; EPAC1 ag: 89µM*; EPAC1 antag: 77%; EPAC2 antag: 21%

What do the screens show for `Cc1ccc(-c2ccc(CN3C(CC(C)C)C(=O)N(Cc4cn(CCC5OCCCO5)nn4)CCS3(=O)=O)cc2)cc1` (stereo unspecified)?
USP1-UAF1 inh: -22%; EPAC2 ag: -1%; EPAC1 ag: -13%; EPAC1 antag: -7%; EPAC2 antag: inconclusive

What do the screens show for `Cc1cccc(N2C(=O)N(Cc3ccc(C(C)(C)C)cc3)c3ccccc3S2(=O)=O)c1`?
VDR inh: 11%; USP1-UAF1 inh: -10%

Results for CCOC(=O)C1=C(C)N=c2s/c(=C\c3cccn3C)c(=O)n2C1c1cccc(OC)c1OC (stereo unspecified) ?
VDR inh: 14%; USP1-UAF1 inh: -16%; EPAC2 ag: 112µM*; EPAC1 ag: 22%; EPAC1 antag: 4%; EPAC2 antag: 17%

What do the screens show for `CC1CC1c1ccc(/C=C(\C#N)C(=O)Nc2ccc(Cl)cc2Cl)o1` (stereo unspecified)?
VDR inh: -2%; USP1-UAF1 inh: inconclusive; EPAC2 ag: 5%; EPAC1 ag: 30%; EPAC1 antag: 17%; EPAC2 antag: 13%

Results for C=CCOc1ccc(C(=O)/C=C2/C(=O)Nc3ccccc32)cc1 ?
VDR inh: inconclusive; USP1-UAF1 inh: -23%; EPAC2 ag: 9%; EPAC1 ag: 5%; EPAC1 antag: -12%; EPAC2 antag: -1%

Results for CNC(=O)C1(C(F)(F)F)C/C(=C\Cc2ccccc2)CCCO1 (stereo unspecified) ?
VDR inh: -6%

Results for N=c1nc(-c2ccccc2)n(-c2ccccc2)s1 ?
VDR inh: 13µM*

Results for N#Cc1cccc(N=c2ssnc2Cl)c1 ?
VDR inh: inconclusive; USP1-UAF1 inh: inconclusive; EPAC2 ag: -4%; EPAC1 ag: 3%; EPAC1 antag: -19%; EPAC2 antag: -6%

How did COc1cc(/C=C2/C(=O)NN(c3ccc(Cl)c(Cl)c3)C2=O)cc([N+](=O)[O-])c1O do in these assays?
VDR inh: 56µM*; USP1-UAF1 inh: inconclusive; EPAC2 ag: -4%; EPAC1 ag: 0%; EPAC1 antag: inconclusive; EPAC2 antag: -26%

What do the screens show for `Cc1ccc(C2=C(O)c3ccccc3C(=O)C2=O)cc1`?
VDR inh: 3%; USP1-UAF1 inh: -15%; EPAC2 ag: 0%; EPAC1 ag: -8%; EPAC1 antag: -8%; EPAC2 antag: -21%
